Assay results from the supplement of paper PMC6555819.

Tests used:
Assay in all cases: PBM binding z-score (relative to random genomic background probes); higher = stronger binding; sequences stand for … in GC…GCGATTGACAGCGTAGAATGAAGG
[1] = tested on: PPARg:RXRa DBDmut IVT, anti-RXR (DBD mutation: RXRa K156A/R161A, NR concentration 270 nM, RXRa partner concentration 90 nM)
Procedure, shortened: (§1)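 Binding z-scores take random background probes as their reference. They come from custom Agilent 4×180K protein-binding microarrays incubated 1 h with ligand-free nuclear receptor dimers, with antibodies against each partner (one per run) detecting binding. Scanned fluorescence was regression-normalized.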

[2] = tested on: PPARg:RXRa IVT, anti-PPARg (NR concentration 270 nM, RXRa partner concentration 90 nM)
Procedure, shortened: as §1

[3] = tested on: PPARg DBDmut:RXRa IVT, anti-PPARg (DBD mutation: PPARg1 K132A/R137A, NR concentration 270 nM, RXRa partner concentration 90 nM)
Procedure, shortened: as §1

[4] = tested on: PPARg DBDmut IVT, anti-PPARg (DBD mutation: PPARg1 K132A/R137A, NR concentration 270 nM)
Procedure, shortened: as §1

[5] = tested on: PPARg homodimer (NR concentration 180 nM)
Procedure, shortened: as §1

[6] = tested on: PXR:RXRa (NR concentration 270 nM, RXRa partner concentration 90 nM)
Procedure, shortened: as §1

[7] = tested on: PXR homodimer (NR concentration 270 nM)
Procedure, shortened: as §1

[8] = tested on: RARa:RXR (NR concentration 270 nM, RXRa partner concentration 90 nM)
Procedure, shortened: as §1

[9] = tested on: RARa homodimer (NR concentration 270 nM)
Procedure, shortened: as §1

[10] = tested on: RARb:RXRa (NR concentration 270 nM, RXRa partner concentration 90 nM)
Procedure, shortened: as §1

[11] = tested on: RARb homodimer (NR concentration 270 nM)
Procedure, shortened: as §1

[12] = tested on: RARg:RXRa (NR concentration 270 nM, RXRa partner concentration 90 nM)
Procedure, shortened: as §1

[13] = tested on: RARg homodimer (NR concentration 270 nM)
Procedure, shortened: as §1

[14] = tested on: RXRa DBDmut IVT, anti-RXR (DBD mutation: RXRa K156A/R161A, NR concentration 90 nM)
Procedure, shortened: as §1

[15] = tested on: RXRa homodimer (NR concentration 180 nM)
Procedure, shortened: as §1

[16] = tested on: THRa:RXRa (NR concentration 90 nM, RXRa partner concentration 90 nM)
Procedure, shortened: as §1

[17] = tested on: THRa homodimer (NR concentration 90 nM)
Procedure, shortened: as §1

[18] = tested on: VDR homodimer (NR concentration 270 nM)
Procedure, shortened: as §1

Row | Sequence | PBM binding z-score [1] | PBM binding z-score [2] | PBM binding z-score [3] | PBM binding z-score [4] | PBM binding z-score [5] | PBM binding z-score [6] | PBM binding z-score [7] | PBM binding z-score [8] | PBM binding z-score [9] | PBM binding z-score [10] | PBM binding z-score [11] | PBM binding z-score [12] | PBM binding z-score [13] | PBM binding z-score [14] | PBM binding z-score [15] | PBM binding z-score [16] | PBM binding z-score [17] | PBM binding z-score [18]
1 | ACTATTCGTTGAGACGAGGGCAACCGATAGGTTG | 0.199 | 0.823 | 1.01 | 0.89 | 0.322 | 0.447 | 0.0808 | 0.403 | 0.418 | 0.886 | 1.26 | 0.489 | 0.81 | 0.393 | 0.523 | 1.33 | 0.648 | 0.643
2 | TGAATAAGGTTAAAGATCAGGGAACGTGGCGTCG | 1.52 | 2.45 | 0.601 | 0.358 | 1.06 | 1.73 | 0.429 | 3.27 | 0.953 | 2.35 | 1.04 | 2.51 | 1.72 | 0.599 | 3.39 | 2.48 | 0.616 | 0.301
3 | CTACCAAGGTGAACAATGTCGTTGATTACTATTC | 2.67 | 2.51 | 0.151 | 0.164 | 0.475 | 0.327 | -0.0411 | 0.755 | 0.471 | 1.67 | 1.24 | 0.711 | 0.812 | 0.62 | 0.563 | 2.04 | 1.01 | 0.118
4 | ATCTCTAGGTAACAAGTTCAGTGCAAGAGAGGAC | 3.44 | 2.92 | 1.24 | 1.13 | 1.36 | 1.87 | 2.67 | 0.985 | 1.05 | 1.69 | 1.96 | 1.28 | 1.46 | 0.886 | 0.703 | 2.19 | 1.03 | 3.19
5 | TCTTGTAGATCAGCAGGTTAATAAAGCTGGCCAA | 1.69 | 0.368 | 0.134 | 0.645 | -0.332 | 0.185 | -0.721 | 0.556 | 0.0648 | 0.000915 | -0.292 | -0.0895 | -0.342 | 0.531 | 0.393 | 0.0327 | -0.292 | -0.451
6 | AAGACAGGGTCACTAGGCCAGAGTAGGTACGAAT | 3.14 | 5.06 | 0.632 | 0.999 | 1.27 | 2.89 | 0.212 | 4.16 | -0.193 | 4.21 | 3.02 | 4.97 | 4.66 | 2.26 | 5.58 | 3.1 | 0.755 | 1.87
7 | CCAGACAGGTGAGAAGGTAACTAAGCCTCGATTA | 0.948 | 0.601 | -0.627 | -0.192 | 0.387 | -0.327 | 0.346 | -0.102 | 0.36 | 0.585 | 0.66 | 0.524 | 0.586 | -0.275 | 0.277 | 0.221 | -0.101 | -0.0907
8 | ACAGCCAGGTGAGTGAAGGTAACTCAGCTGGACG | 0.411 | 0.424 | -0.718 | -0.566 | -0.774 | -0.607 | -0.722 | -0.11 | -0.431 | 0.179 | -0.424 | -0.155 | -0.0105 | -0.98 | -0.177 | 1.46 | -0.534 | -0.751
9 | ATAACGAGGGCACGCTGAGTTGATAGCAGAGTAG | 4.2 | 4.09 | 1.98 | 1.47 | 0.669 | 1.83 | 0.518 | 1.04 | -0.277 | 2.61 | 1.27 | 1.72 | 2.4 | 1.64 | 1.46 | 2.07 | 0.209 | 2.05
10 | ATCTCTAGGTAAAGAAAGTTCAGTGAATGCAAAT | 2 | 1.69 | 1.32 | 0.83 | 1.41 | 2.68 | 1.68 | 1.42 | 1.41 | 1.82 | 2.33 | 1.43 | 1.59 | 0.781 | 0.876 | 1.22 | 0.318 | 1.71
11 | TAGCCTAGGTCATGCGCCAGTATACCACGCGAAC | 1.95 | 3.1 | 1.01 | -0.0835 | 1.11 | 1.61 | -0.142 | 2.54 | -0.948 | 3.76 | 2.94 | 3.96 | 4.3 | 0.931 | 3.24 | 3 | 1.31 | 0.653
12 | AGTCAAAGTTCATCTAGGGAACGTAAGATATGCT | 0.178 | 2.78 | 1.05 | 1.04 | 1.73 | 4.88 | 4.28 | 3.41 | 1.1 | 4.92 | 3.82 | 5.57 | 6.19 | 4.67 | 4.53 | 2.92 | -0.658 | 4.63
13 | TCGAGTGGGTTACCAATGGGGCATTCAGCTTTCT | 2.12 | 1.77 | -0.245 | -0.482 | -0.73 | -0.197 | -0.99 | -0.236 | -0.45 | 0.353 | 0.278 | 0.678 | -0.504 | -0.00783 | 0.312 | -0.369 | -1.25 | -1.02
14 | TCAGACAGATGAAGGTAACTCAGGTACGCAGTCG | 2.29 | 0.179 | -0.273 | -0.478 | 0.326 | 0.521 | 0.216 | 0.684 | 0.265 | 0.227 | -0.403 | 0.326 | 0.197 | 1.34 | 0.965 | 1.03 | -0.261 | 0.0374
15 | ACAACGAGGGCACGCTGAGTTGATAGCAGAGTAG | 3.61 | 3.13 | 0.767 | 0.323 | 0.345 | 1.22 | 0.145 | 0.573 | -0.791 | 2.63 | 0.921 | 2.12 | 2.44 | 2.16 | 1.24 | 1.75 | -0.067 | 2.04
